Experimental findings from PubChem BioAssay AID1671202 (University of Kansas High Throughput Screening Laboratory, 2021) are described below.

The campaign covered roughly 190,000 compounds. About 6,900 (3.6%) were called active. The entries come from a sample that favours actives as a whole. Unmarked numbers belong to inactive results. No stated cut-off is given here; in the data, active means inhibition above about 50%; inactive means the rest.

Sequence of Huntingtin (Homo sapiens) (P42858 whole entry, looked up, stated change not applied): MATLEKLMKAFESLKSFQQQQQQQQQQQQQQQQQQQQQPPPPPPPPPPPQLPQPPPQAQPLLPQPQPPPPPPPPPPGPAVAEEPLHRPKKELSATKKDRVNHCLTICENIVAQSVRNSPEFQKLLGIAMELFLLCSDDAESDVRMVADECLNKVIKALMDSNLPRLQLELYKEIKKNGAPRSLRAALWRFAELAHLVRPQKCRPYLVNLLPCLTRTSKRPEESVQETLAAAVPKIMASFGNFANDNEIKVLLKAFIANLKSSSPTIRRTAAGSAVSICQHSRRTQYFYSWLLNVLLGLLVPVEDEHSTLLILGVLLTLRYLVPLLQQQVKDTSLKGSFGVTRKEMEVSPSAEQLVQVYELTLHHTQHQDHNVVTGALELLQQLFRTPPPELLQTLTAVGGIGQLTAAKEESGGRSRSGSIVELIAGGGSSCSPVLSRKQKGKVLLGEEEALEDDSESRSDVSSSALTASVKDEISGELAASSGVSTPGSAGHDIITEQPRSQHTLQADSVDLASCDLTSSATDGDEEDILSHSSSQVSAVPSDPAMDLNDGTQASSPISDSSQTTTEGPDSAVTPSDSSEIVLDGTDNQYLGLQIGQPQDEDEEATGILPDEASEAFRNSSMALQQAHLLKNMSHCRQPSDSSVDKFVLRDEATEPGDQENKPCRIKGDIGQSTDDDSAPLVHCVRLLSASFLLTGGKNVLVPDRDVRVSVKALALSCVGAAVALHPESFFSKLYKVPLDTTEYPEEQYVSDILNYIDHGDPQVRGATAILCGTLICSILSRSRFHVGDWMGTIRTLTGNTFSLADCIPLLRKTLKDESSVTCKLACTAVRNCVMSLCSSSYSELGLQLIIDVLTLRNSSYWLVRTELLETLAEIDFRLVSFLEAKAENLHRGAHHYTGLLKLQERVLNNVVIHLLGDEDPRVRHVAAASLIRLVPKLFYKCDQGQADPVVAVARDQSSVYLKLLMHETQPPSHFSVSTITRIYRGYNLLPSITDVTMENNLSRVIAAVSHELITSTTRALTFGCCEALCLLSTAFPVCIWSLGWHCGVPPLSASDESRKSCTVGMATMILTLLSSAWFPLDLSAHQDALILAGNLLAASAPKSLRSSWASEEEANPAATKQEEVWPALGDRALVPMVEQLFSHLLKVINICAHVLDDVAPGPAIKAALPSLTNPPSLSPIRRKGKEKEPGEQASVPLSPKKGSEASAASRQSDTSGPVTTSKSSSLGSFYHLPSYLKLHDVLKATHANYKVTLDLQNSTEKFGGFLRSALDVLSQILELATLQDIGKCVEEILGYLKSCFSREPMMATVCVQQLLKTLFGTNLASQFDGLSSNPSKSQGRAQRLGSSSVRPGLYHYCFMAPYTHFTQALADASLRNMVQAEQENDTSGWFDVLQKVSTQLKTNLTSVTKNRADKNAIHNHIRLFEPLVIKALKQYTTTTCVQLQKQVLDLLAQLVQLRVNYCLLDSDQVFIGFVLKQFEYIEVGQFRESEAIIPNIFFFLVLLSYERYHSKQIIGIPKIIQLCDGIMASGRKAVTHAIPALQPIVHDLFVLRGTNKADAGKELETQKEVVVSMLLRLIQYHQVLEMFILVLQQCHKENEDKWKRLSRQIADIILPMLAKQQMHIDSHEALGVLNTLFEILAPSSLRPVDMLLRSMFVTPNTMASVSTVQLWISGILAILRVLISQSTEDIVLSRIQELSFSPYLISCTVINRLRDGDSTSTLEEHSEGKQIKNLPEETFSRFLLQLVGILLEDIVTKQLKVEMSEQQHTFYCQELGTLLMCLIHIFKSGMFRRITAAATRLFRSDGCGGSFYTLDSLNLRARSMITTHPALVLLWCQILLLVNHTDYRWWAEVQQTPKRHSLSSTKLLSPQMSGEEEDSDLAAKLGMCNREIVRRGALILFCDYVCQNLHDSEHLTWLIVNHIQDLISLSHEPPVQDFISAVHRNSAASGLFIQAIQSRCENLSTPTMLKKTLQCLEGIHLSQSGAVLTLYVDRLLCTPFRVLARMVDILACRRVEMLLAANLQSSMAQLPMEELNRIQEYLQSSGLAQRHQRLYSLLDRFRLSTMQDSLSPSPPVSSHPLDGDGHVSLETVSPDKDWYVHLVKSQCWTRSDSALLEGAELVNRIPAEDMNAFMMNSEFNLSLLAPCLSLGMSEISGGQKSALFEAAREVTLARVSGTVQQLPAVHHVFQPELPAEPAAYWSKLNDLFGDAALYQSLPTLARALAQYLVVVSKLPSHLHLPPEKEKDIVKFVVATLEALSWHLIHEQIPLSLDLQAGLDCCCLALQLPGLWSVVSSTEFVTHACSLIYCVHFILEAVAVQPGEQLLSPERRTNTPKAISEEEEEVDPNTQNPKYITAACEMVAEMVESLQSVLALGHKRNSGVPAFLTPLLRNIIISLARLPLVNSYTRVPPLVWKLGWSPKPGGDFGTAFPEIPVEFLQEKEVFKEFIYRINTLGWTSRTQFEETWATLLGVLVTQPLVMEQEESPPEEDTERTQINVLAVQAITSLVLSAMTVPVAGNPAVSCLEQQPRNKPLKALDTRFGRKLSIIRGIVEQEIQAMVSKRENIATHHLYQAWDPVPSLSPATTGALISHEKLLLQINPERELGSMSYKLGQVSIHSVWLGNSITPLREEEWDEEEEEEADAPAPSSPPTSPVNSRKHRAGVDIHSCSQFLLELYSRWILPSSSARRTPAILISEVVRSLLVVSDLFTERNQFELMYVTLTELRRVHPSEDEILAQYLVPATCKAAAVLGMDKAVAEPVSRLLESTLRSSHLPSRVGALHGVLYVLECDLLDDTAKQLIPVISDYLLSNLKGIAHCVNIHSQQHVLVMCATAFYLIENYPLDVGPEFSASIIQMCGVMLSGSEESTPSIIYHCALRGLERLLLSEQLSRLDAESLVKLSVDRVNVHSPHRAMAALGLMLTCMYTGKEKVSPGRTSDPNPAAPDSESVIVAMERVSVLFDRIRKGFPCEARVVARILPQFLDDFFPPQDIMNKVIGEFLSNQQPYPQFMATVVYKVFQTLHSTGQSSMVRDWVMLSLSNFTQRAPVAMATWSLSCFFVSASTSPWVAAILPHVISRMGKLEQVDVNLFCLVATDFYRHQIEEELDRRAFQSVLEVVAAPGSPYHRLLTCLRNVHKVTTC

The experiment concerns the target Huntingtin (Homo sapiens) (UniProt P42858). The experiment can be described thus: mutant huntingtin-calmodulin interaction inhibitors – biochemical, AlphaScreen, primary screen (AID 1671202).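 On inhibition: 0% = both proteins with DMSO and 100% = one protein alone.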 Conditions: AlphaScreen His-mHTT/GST-CaM binding, luminescence; at 15 µM, active compounds read high. A general note: Alpha assays give light when donor and acceptor beads are brought close together.
What is called inhibition is the change of the read-out against control, counted positive when it falls. Turning to `Cc1ccc(N2C(=O)C3C4c5ccccc5C(CO)(c5ccccc54)C3C2=O)cc1[N+](=O)[O-]` (configuration not stated), the inhibition was 27%.

Regarding `Cc1nc2c(c(NCC3CCCO3)n1)CCC2` (configuration not stated), the inhibition was -7.6%.

Turning to `Cc1ccccc1C1=N/C(=C\c2ccc(Br)cc2)C(=O)O1`, the inhibition was -1%.

Turning to `COc1cccc(C2Nc3ccc(C(=O)O)cc3C3C=CCC32)c1OC` (configuration not stated), the inhibition was 15%.

In the case of `COc1ccc(/C=C/C(=O)Nc2c3c(nn2-c2ccccc2C)CSC3)cc1OC`, the inhibition is 29%.

On to `O=C(N/N=C/C=C\c1ccco1)c1ccco1`, for which the inhibition entry was “inactive”.

Take `Clc1ccc(-c2csc(Nc3ncccn3)n2)cc1`: the inhibition is -1%.

In the case of `CC(C)Cn1cc(C(=O)NC2CCCCCC2)c2c3ccccc3n(C)c2c1=O`, the inhibition was 1%.

With `CCc1ccc(NC(=O)CN2C(=O)C(c3ccccc3)=NC23CCCCC3)cc1`, the inhibition was -7.57%.

Take `Cn1c(=O)c2c(-c3ccccc3)n(-c3cccc([N+](=O)[O-])c3)cc2n(C)c1=O`: the inhibition was 38%.

Consider `O=C1OC(c2ccco2)=N/C1=C/c1ccc2c(c1)OCO2`, for which the inhibition was 29%.

As for `CCN1CCN(CC(O)COc2ccc(C34CC5CC(CC(C5)C3)C4)cc2)CC1` (configuration not stated), the inhibition is 50.3% (active).

For the compound `CCCNC(=O)C1CCN(c2nc3ccsc3c(=O)n2Cc2ccccc2)CC1`, the inhibition is -1.4%.

For `CCc1cccc(NC(=O)N2CCc3c(c(-c4nc(C)no4)nn3C)C2)c1`, the inhibition was 53.9% (active).

With `Cc1ccc(-c2csc(/C(C#N)=C/c3ccc([N+](=O)[O-])cc3)n2)cc1`, the inhibition was 12.1%.

Regarding `CCC(C)NC(=O)c1cn(CC(C)C)c(=O)c2c1c1ccccc1n2C` (configuration not stated), the inhibition was -2%.

As for `Cc1ccc(CNC(=O)C2CC(=O)N(C3CCCCCCC3)C2)cc1` (configuration not stated), the inhibition is 8.83%.

On to `CSc1ccc(N2CC(c3nnc(NC(=O)Cc4ccccc4C)o3)CC2=O)cc1` (configuration not stated), for which the inhibition is 68.1% (active).

As to `Cc1ccc(C(O)=C2C(=O)C(=O)N(c3ncccn3)C2c2cccc(Br)c2)cc1` (configuration not stated), the inhibition is 51.6% (active).

As for `O=C1c2ccccc2-c2onc3c(N4CCCC4)ccc1c23`, the inhibition was 64% (active).

Take `O=C(OCc1cn([C@@H]2C[C@H](c3ccc(Cl)cc3)N(Cc3cccs3)C[C@H]2O)nn1)c1ccccc1`: the inhibition is 2.5%.

As for `CCOc1ccc(-c2ccc(N3CCN(C(=O)Cn4cnc5ccccc54)CC3)nn2)cc1`, the inhibition is 14.5%.

Regarding `CC(C)N1C(=O)C(C)N(C(=O)NCc2ccc(F)cc2)c2cccnc21` (configuration not stated), the inhibition is 10.9%.

Take `COc1cccc(/C=C(\C#N)c2nc3ccc(C)cc3[nH]2)c1OC`: the inhibition was 6.1%.

In the case of `O=[N+]([O-])c1ccc(C=Nc2cccc(Cl)c2)cc1`, the inhibition was 30%.

In the case of `N#CC1=C(N)Oc2n[nH]c(C(F)(F)F)c2C1c1cccnc1` (configuration not stated), the inhibition is -2%.

Turning to `O=C(Nc1ccc(Cl)cc1)c1ccc(N2CC3CC(C2)c2cccc(=O)n2C3)c([N+](=O)[O-])c1` (configuration not stated), the inhibition was 6%.
